The record followed here is PubChem BioAssay (Tox21).

The structures appear in SMILES notation. A number with no mark means an inactive call. Records with an inconclusive call do not appear. Active and inactive are the calls of the source. Unless noted, the call rests on the fitted dose curve; in most records, active means well fitted curve in the direction sought with a large enough effect in the repeat runs; inconclusive means weak or mixed curves; inactive means no such curve, though single readings can be large; an effect the other way counts as inactive or inconclusive.

The nature of assay [1]: qHTS assay to test for compound auto fluorescence at 535 nm (green) in HEK293 cells (AID 720680). On the technique in general: Quantitative high-throughput screening tests each substance at several concentrations.
Assay [2] is described as follows: qHTS assay to test for compound auto fluorescence at 460 nm (blue) in HEK293 cell free culture (AID 720681). Put shortly:
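Blue fluorescence (Ex 405/Em 460 nm, triamterene-equivalent) was read immediately after pin transfer of compound or DMSO into medium (DMEM, 10% FBS) without cells.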

Assay [3] is described as follows: qHTS assay to test for compound auto fluorescence at 535 nm (green) in HEK293 cell free culture (AID 720682). Put shortly: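 Intrinsic compound fluorescence is measured in culture medium containing 10% FBS, with excitation at 485 nm and detection at 535 nm, referenced to fluorescein.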
The nature of assay [4]: qHTS assay to test for compound auto fluorescence at 590 nm (red) in HEK293 cell free culture (AID 720683). Put shortly:
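Red-channel autofluorescence of compounds in culture medium (DMEM, 10% FBS), no cells, measured at 540/590 nm. Rose Bengal sodium is the reference fluorophore for equivalence.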

Assay [5] can be described thus: qHTS assay to test for compound auto fluorescence at 590 nm (red) in HepG2 cell free culture (AID 720684). The essentials:
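Steps: dispense MEM/10% FBS medium, no cells; pin compound or DMSO vehicle; read red channel, Ex/Em 540/590 nm. Output given as Rose Bengal sodium equivalents.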

A short description of assay [6]: qHTS assay to test for compound auto fluorescence at 460 nm (blue) in HepG2 cell free culture (AID 720685). The essentials:
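Compound (23 nL) or DMSO pinned into cell-free MEM with 10% FBS; blue fluorescence read at 405/460 nm excitation/emission, expressed as auto-fluorescence equivalency to triamterene.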

Assay [7] can be described thus: qHTS assay to test for compound auto fluorescence at 460 nm (blue) in HepG2 cells (AID 720687). The essentials: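 Blue-channel autofluorescence (Ex/Em 405/460 nm, triamterene-equivalent) was measured after 1 hr compound exposure at 37 C, 5% CO2. Cells were HepG2, plated overnight at 37 C in MEM plus 10% FBS.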
Assay [8] can be described thus: qHTS assay to identify small molecule antagonists of the glucocorticoid receptor (GR) signaling pathway - cell viability counter screen (AID 720693). Further: nearly all actives have a fitted effect of over 55% in size.
Assay [9] is described as follows: qHTS assay for identifying genotoxic compounds that show differential cytotoxicity against isogenic chicken DT40 cell lines with known DNA damage response pathways - wild type cell line (AID 743012). Further: nearly all actives have a fitted effect of over 60% in size. Further: potency means the concentration at half of the fitted maximal effect. The essentials: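 Parental DNA repair-proficient DT40 cells, 300 per well, were pre-incubated ~0.5 h at 37 C/5% CO2, pin-dosed with compounds in DMSO, then incubated 40 h. Viability was read as CellTiter-Glo luminescence after 30 min at room temperature.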

The nature of assay [10]: qHTS assay for identifying genotoxic compounds that show differential cytotoxicity against isogenic chicken DT40 cell lines with known DNA damage response pathways - Rev3 mutant cell line (AID 743014). Further: nearly all actives have a fitted effect of over 55% in size. Further: potency means the concentration at half of the fitted maximal effect.
Assay [11] in a line: qHTS assay for identifying genotoxic compounds that show differential cytotoxicity against isogenic chicken DT40 cell lines with known DNA damage response pathways - Rad54/Ku70 mutant cell line (AID 743015). Further: nearly all actives have a fitted effect of over 60% in size. Further: potency means the concentration at half of the fitted maximal effect.
A short description of assay [12]: qHTS assay to identify small molecule antagonists of the androgen receptor (AR) signaling pathway - cell viability counter screen (AID 743033; further: nearly all actives have a fitted effect of over 45% in size).
Assay [13] in a line: qHTS assay to identify small molecule antagonists of the androgen receptor (AR) signaling pathway using the MDA cell line - cell viability counter screen (AID 743041; further: nearly all actives have a fitted effect of over 45% in size). Put shortly:
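Cells were plated at 3,000 per well and left 5 h. Compounds in DMSO were then pinned in, followed by R1881. After 16 h at 37C, CellTiter-Fluor fluorescence gave viability.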

The nature of assay [14]: qHTS assay to test for compound auto fluorescence at 535 nm (green) in HepG2 cell free culture (AID 720686).
The target in assay [15] is Glucocorticoid receptor (Homo sapiens) (UniProt P04150). Put plainly: qHTS assay to identify small molecule agonists of the glucocorticoid receptor (GR) signaling pathway (AID 720691; active means well fitted activation curve with a large enough effect in the signal ratio in the repeat runs, not every such curve was filed as active; the % refers to the signal ratio). The essentials:
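GR-bla HeLa cells (beta-lactamase reporter under glucocorticoid response element) were plated 4 h at 37 C/5% CO2, given compounds in DMSO, and incubated 18 h at 37 C. LiveBLAzer B/G FRET substrate was added for 2 h at room temperature, then fluorescence intensity read.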

Assay [16] has the same target. Kind of assay: qHTS assay to identify small molecule antagonists of the glucocorticoid receptor (GR) signaling pathway (AID 720692; active means well fitted inhibition curve with a large enough effect in the signal ratio in the repeat runs, not every such curve was filed as active; the % refers to the signal ratio). The essentials: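 GR-bla HeLa cells (beta-lactamase reporter under glucocorticoid response element) were pre-plated 4 h at 37 C, treated with compounds plus 5 nM dexamethasone (final) for 18 h, then read by LiveBLAzer B/G FRET fluorescence after 2 h.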

Assay [17] has as its target Androgen receptor (Homo sapiens) (UniProt P10275). Put plainly: qHTS assay to identify small molecule antagonists of the androgen receptor (AR) signaling pathway (AID 743035; active means well fitted inhibition curve with a large enough effect in the signal ratio in the repeat runs, not every such curve was filed as active; the % refers to the signal ratio). The essentials:
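HEK293 cells stably carrying a UAS-driven beta-lactamase reporter (AR-UAS-bla GripTite) were plated for 4 h at 37C, then given compound and the agonist R1881 and incubated 16 h. Reporter activity was read by LiveBLAzer B/G FRET fluorescence after 2 h at room temperature.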

For assay [18] the target is unchanged. Kind of assay: qHTS assay to identify small molecule agonists of the androgen receptor (AR) signaling pathway (AID 743036; active means well fitted activation curve with a large enough effect in the signal ratio in the repeat runs, with a control signal flat, not every such curve was filed as active; the % refers to the signal ratio). The essentials:
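Agonist activity was scored by beta-lactamase reporter fluorescence in stably transfected HEK293 cells exposed to compounds for 16 h at 37C and 5% CO2. Substrate loading took 2 h at room temperature.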

Assay [19] has the same target. Kind of assay: qHTS assay to identify small molecule agonists of the androgen receptor (AR) signaling pathway using the MDA cell line (AID 743040; further: nearly all actives have a fitted effect of over 20% in size). The essentials:
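Cells plated, 5 h at 37C/0% CO2; compound or DMSO pinned; 16 h at 37C; ONE-Glo added; luminescence measured after 30 min at room temperature. Reporter line: MDA-kb2 with MMTV-luciferase responsive to AR and GR.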

Assay [20] shares this target. Kind of assay: qHTS assay to identify small molecule antagonists of the androgen receptor (AR) signaling pathway using the MDA cell line (AID 743042; further: nearly all actives have a fitted effect of over 55% in size). The essentials: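 Antagonist mode: compounds plus R1881 agonist added to MDA-kb2 AR-luc cells, incubated 16 h at 37C. Luciferase reporter luminescence quantified, with multiplexed CellTiter-Fluor readout for cell viability.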

Chain of Androgen receptor (Homo sapiens) (P10275 whole entry, looked up): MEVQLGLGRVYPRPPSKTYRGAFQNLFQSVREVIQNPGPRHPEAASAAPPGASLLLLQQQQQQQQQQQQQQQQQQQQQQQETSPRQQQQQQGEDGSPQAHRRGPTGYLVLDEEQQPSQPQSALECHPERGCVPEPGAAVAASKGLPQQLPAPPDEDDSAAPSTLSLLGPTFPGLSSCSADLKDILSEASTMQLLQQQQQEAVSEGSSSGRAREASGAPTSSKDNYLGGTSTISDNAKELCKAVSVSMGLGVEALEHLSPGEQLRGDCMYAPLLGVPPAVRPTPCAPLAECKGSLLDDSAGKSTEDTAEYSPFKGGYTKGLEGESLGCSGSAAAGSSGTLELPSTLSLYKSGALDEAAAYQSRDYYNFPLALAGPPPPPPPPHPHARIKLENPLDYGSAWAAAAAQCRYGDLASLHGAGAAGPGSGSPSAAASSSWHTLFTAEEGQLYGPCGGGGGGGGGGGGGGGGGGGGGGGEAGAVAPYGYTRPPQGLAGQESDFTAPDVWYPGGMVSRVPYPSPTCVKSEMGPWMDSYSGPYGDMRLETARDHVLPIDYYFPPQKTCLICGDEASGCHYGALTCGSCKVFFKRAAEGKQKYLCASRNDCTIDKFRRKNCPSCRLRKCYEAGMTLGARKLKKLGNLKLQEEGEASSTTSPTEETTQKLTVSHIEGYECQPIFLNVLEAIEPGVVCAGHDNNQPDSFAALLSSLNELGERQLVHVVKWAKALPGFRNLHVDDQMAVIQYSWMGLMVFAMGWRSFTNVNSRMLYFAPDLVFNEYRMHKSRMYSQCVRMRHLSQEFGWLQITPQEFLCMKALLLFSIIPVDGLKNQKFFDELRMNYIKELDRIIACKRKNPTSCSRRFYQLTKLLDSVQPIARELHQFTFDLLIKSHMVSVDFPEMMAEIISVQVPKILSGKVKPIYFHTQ
Chain of Glucocorticoid receptor (Homo sapiens) (P04150 whole entry, looked up): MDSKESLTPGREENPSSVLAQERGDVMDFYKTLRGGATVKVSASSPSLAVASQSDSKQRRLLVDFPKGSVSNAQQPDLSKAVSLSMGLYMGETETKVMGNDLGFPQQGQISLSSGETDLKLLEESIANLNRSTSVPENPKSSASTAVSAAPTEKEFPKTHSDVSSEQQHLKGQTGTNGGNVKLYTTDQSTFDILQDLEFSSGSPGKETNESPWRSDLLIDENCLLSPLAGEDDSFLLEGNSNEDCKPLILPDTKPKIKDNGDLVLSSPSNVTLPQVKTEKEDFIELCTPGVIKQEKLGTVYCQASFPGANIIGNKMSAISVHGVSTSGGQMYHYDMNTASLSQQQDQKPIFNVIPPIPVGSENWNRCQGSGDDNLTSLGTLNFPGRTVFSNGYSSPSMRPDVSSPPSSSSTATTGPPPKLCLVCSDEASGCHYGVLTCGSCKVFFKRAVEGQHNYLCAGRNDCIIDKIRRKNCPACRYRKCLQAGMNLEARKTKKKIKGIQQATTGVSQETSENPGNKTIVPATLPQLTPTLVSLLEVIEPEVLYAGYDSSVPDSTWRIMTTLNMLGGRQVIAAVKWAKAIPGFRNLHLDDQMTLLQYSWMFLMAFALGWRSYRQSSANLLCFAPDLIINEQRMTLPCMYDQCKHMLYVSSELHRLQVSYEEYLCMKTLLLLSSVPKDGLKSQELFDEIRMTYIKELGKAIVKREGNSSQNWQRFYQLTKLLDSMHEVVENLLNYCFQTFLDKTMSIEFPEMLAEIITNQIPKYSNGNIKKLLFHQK

With `C=C(C)[C@@H]1CC[C@@H](C)C[C@@H]1O`, the outcome in [1], in [2], in assay [3], in [4], in assay [5] and in assay [6] was inactive. For the same compound, the compound was classed as inactive in assay [7], in assay [12] and in [13]. The Potency entry in assay [8], in assay [9], in assay [10] and in [11] was “inactive” each time.
As to `C=COCCOCCOC=C`, the call in assay [1], in assay [3], in [4], in [5], in assay [6] and in [14] was inactive. The call in assay [7], in assay [16], in assay [12] and in assay [13] was inactive. Besides, the Potency result in assay [15], in assay [8], in assay [9], in assay [10] and in assay [11] was “inactive” in each case.
As for `Cn1c(=O)c2c(ncn2CC2OCCO2)n(C)c1=O`, the result in [1], in [3], in [4], in assay [5], in assay [6] and in assay [14] was inactive. Besides, the compound was called inactive in [7], in assay [12], in assay [18], in [19], in assay [13] and in assay [20]. In addition, the Potency entry in [8], in assay [9], in [10], in [11] and in [17] was “inactive” each time.
With `O=C(O)Cc1cccc(-c2cc(CCCCCCc3ccc(O[C@H]4O[C@H](CO)[C@@H](O)[C@H](O)[C@@H]4O)c(-c4cccc(CC(=O)O)c4)c3)ccc2O[C@H]2O[C@H](CO)[C@@H](O)[C@H](O)[C@@H]2O)c1`, the call in assay [1], in assay [3], in assay [4], in assay [5], in assay [6] and in assay [7] was inactive. For the same compound, in [13], the compound was called inactive. Further, the Potency result in assay [8], in assay [9], in [10] and in assay [11] was “inactive” in each case.
Regarding `Cc1nc([N+](=O)[O-])cn1-c1ccc([N+](=O)[O-])cc1`, the compound was classed as inactive in [1], in assay [3], in [4], in assay [5], in assay [6] and in [14]. The compound was classed as inactive in assay [7], in assay [16], in [12] and in assay [13]. For the same compound, the Potency entry in assay [15], in [8], in assay [9] and in [10] was “inactive” each time.
With `CC(=O)/C=C/c1ccco1`, the result in [1], in [3], in [4], in assay [5], in assay [6] and in assay [14] was inactive. Besides, the outcome in assay [7] and in [12] was inactive. Further, the Potency entry in [8], in assay [9] and in [10] was “inactive” throughout.
In the case of `C=CCOCC(O)CCl` (configuration not stated), the compound was called inactive in assay [1], in assay [3], in [4], in [5], in assay [6] and in [7]. Moreover, the compound was classed as inactive in [16], in assay [12], in assay [18], in assay [19], in [13] and in assay [20]. The Potency result in assay [15], in assay [8], in [9], in assay [10], in assay [11] and in assay [17] was “inactive” throughout.
Regarding `CC(C)CCO`, the compound was called inactive in assay [1], in assay [3], in [4], in assay [5], in [6] and in [14]. For the same compound, the outcome in assay [7], in [12] and in assay [13] was inactive. Further, the Potency result in [8], in [9], in assay [10] and in [11] was “inactive” throughout.
`CCCCCCCCCCCCC1CO1` (configuration not stated): the outcome in assay [1], in assay [3], in assay [4], in assay [5], in assay [6] and in assay [14] was inactive. The result in assay [7], in assay [16], in [12] and in assay [13] was inactive. Moreover, the Potency entry in assay [15] and in assay [8] was “inactive” each time.
Regarding `Oc1ccccc1Cc1ccccc1O`, the result in [1], in [3], in assay [4], in assay [5], in assay [6] and in [14] was inactive. The call in assay [7], in assay [16], in [12] and in assay [13] was inactive. Further, the Potency entry in [15], in [8], in assay [9] and in assay [10] was “inactive” each time.
Consider `CCCCOC(=O)[C@@H](C)Oc1ccc(Oc2ccc(C(F)(F)F)cn2)cc1`, for which the compound was called inactive in [1], in [3], in assay [4], in assay [5], in assay [6] and in assay [14]. Moreover, the outcome in assay [7], in [12] and in assay [13] was inactive. Further, the Potency entry in assay [15], in assay [8], in assay [9], in assay [10] and in assay [11] was “inactive” throughout.
As for `C1=CCC(c2ccccc2)CC1` (configuration not stated), the outcome in assay [1], in assay [3], in [4], in assay [5], in assay [6] and in assay [14] was inactive. Further, the compound was called inactive in [7], in assay [12] and in assay [13]. The Potency entry in assay [15] and in assay [8] was “inactive” each time. Also, the values for the Potency in assay [9], in assay [10] and in [11] were 61.1 µM (active), 30.6 µM (active) and 54.5 µM (active), respectively.
Regarding `Cc1cc(O)c2c(c1)C(=O)c1cccc(O)c1C2=O`, the compound was called inactive in assay [1], in assay [3], in [4], in assay [5], in assay [6] and in assay [14]. The compound was classed as inactive in [7], in [12] and in assay [13]. The Potency result in [15] and in assay [9] was “inactive” throughout. The Potency in assay [11] is 26.7 µM (active).
Regarding `C=C[Si](C)(C)O[Si](C)(C)C=C`, the call in assay [1], in assay [3], in assay [4], in assay [5], in assay [6] and in assay [14] was inactive. Also, the outcome in assay [7], in assay [16], in assay [12] and in assay [13] was inactive. For the same compound, the Potency result in assay [15], in assay [8] and in assay [10] was “inactive” in each case.
For the compound `Cc1cccc(C(=O)O)c1[N+](=O)[O-]`, the result in assay [1], in assay [3], in [4], in assay [5], in [6] and in assay [7] was inactive. Moreover, the call in assay [12] and in [13] was inactive. Also, the Potency result in [8], in assay [9], in assay [10] and in assay [11] was “inactive” in each case.
Consider `CCOc1ccc(NC(=O)OC(C)C)cc1OCC`, for which the call in assay [1], in assay [3], in [4], in assay [5], in assay [6] and in assay [14] was inactive. Further, the compound was called inactive in assay [7], in [16], in [12] and in assay [13]. The Potency result in assay [15] and in assay [8] was “inactive” each time. Moreover, the Potency in assay [10] was 61.1 µM (active).
Turning to `C=C(C)C(=O)OC`, the compound was called inactive in assay [1], in [3], in assay [4], in [5], in assay [6] and in assay [7]. In addition, the compound was classed as inactive in [12] and in assay [13]. Besides, the Potency entry in assay [15], in assay [8], in assay [9], in assay [10] and in assay [11] was “inactive” each time.
`Cc1ccc(S(=O)(=O)NC(=O)NC2CCCCCCC2)cc1`: the result in [1], in assay [3], in [4], in [5], in [6] and in assay [14] was inactive. Besides, the compound was called inactive in [7], in assay [12] and in assay [13]. The Potency result in [15], in [8], in assay [9] and in assay [10] was “inactive” each time.
